Assay outcomes (PubChem)
Compounds with a hit are over-represented: about 9.2% of the library has one in this group of screens.
Lamin A splicing: qHTS Assay for Modulators of Lamin A Splicing; HeLa LMNA splicing GFP/RFP minigene ratio, 48 h; 200,000 compounds, 0.01% hits; Potency, µM (series often up to 46.1 µM), for inactives: at the top dose ratio change, negative = inhibition, hits mostly inhibitors; active = well fitted inhibition curve with a large enough effect in the signal ratio, with a control signal flat, not every such curve was filed as active; inconclusive = small, poorly fitted or top-dose-only effect, or effect the other way, or a change in a side signal; the % refers to the signal ratio; note: % is set by controls: 0 for no effect and ±100 for the full control effect
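S3 HeLa cells stably expressing lamin A-EGFP splicing minigene plus DsRed2, 600 cells/well, 48 h compound exposure at 37C. Laser-scanning cytometry; analysed as GFP (500-530 nm)/RFP (575-640 nm) total intensity ratio; 0.5% DMSO vehicle.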
HPGD inh: qHTS Assay for Inhibitors of HPGD (15-Hydroxyprostaglandin Dehydrogenase); 15-hydroxyprostaglandin dehydrogenase [NAD(+)] (Homo sapiens), P15428; purified HPGD, NADH fluorescence kinetic, PGE2 substrate; Potency, µM, for inactives: at the top dose activity change, negative = inhibition, hits mostly inhibitors; 150,000 compounds, 4.3% hits; AID 894, 2007; note: % is set by controls: 0 for no effect and ±100 for the full control effect
Target sequence (P15428 whole entry, looked up): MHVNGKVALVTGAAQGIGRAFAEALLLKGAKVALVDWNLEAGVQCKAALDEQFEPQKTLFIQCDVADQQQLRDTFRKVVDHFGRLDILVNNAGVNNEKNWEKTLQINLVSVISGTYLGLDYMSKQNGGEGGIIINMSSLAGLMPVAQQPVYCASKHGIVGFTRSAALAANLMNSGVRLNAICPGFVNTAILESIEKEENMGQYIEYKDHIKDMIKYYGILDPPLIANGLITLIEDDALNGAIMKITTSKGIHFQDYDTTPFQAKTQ
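20 nM HPGD preincubated 15 min at room temperature with compound in 50 mM Tris-HCl pH 8, 0.01% Tween 20. Started with 1 mM NAD+ and 30 uM prostaglandin E2; NADH fluorescence (360/450 nm) read 5 times over 30-s intervals, last minus first.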
ALDH1A1 inh: qHTS Assay for Inhibitors of Aldehyde Dehydrogenase 1 (ALDH1A1). Purified ALDH1A1, NADH fluorescence, propionaldehyde substrate. AID 1030, 2008. Potency, µM (top dose mostly 75.3 µM), without a hit: at the highest dose activity, negative = inhibition, usual class: inhibitors. 220,000 compounds, 7.3% hits;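 note: plate controls were no enzyme wells and a reference inhibitor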
JMJD2E inh: qHTS Assay for Inhibitors of Human Jumonji Domain Containing 2E (JMJD2E); JMJD2E catalytic domain, FDH-coupled NADH fluorescence (FDH is formaldehyde dehydrogenase); Potency, µM (top dose mostly 57.1 µM), for inactives: at the top dose activity change, negative = inhibition, most hits filed as inhibitors; 230,000 compounds, 1.6% hits; AID 2147, 2009;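 note: 0% = wells with enzyme and -100% = buffer wells without enzyme; nearly all actives have a fitted effect of over 50% in size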
Target sequence (B2RXH2 1-337 limits assumed): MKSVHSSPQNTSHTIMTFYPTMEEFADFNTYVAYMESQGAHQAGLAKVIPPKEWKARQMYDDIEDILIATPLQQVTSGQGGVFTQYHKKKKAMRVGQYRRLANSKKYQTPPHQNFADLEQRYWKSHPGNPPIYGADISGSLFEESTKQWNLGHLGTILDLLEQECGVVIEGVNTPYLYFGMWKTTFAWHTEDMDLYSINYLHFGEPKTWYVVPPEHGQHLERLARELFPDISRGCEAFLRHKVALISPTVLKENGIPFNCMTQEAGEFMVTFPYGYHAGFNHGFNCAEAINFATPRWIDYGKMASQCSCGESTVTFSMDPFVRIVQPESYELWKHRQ
HTT cytoprotect: qHTS Multiplex Assay to Identify Dual Action Probes in a Cell Model of Huntington: Cytoprotection (ATP) | PC12 HTT-Q103 induced, cytoprotection, ATP luminescence, 40 h | 230,000 compounds, 0.14% hits | AID 1471, 2008 | Potency, µM (doses to about 56.4 µM), without a hit: cytoprotection (ATP increase), most hits filed as activators; active = well fitted curve in the direction sought with a large enough effect; inconclusive = small, poorly fitted or top-dose-only effect, or another doubt; inactive = no such curve, though single readings can be large; an effect the other way counts as inactive or inconclusive; note: % of control where 0% means no effect; nearly all actives have a fitted effect of over 45% in size
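Quantitative HTS on tebufenozide-induced (100 nM) PC12 cells expressing HTTQ103 exon 1–GFP; compounds tested as a concentration series; survival measured via cellular ATP.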
HTT aggregate: qHTS Multiplex Assay to Identify Dual Action Probes in a Cell Model of Huntington: Aggregate Formation (GFP) | PC12 HttQ103-GFP aggregates, Acumen cytometry, 40 h | Potency, µM (highest dose often 46.1 µM), without a hit: top-dose activity change, negative = inhibition, most hits filed as inhibitors | 220,000 compounds, 1.1% hits | AID 1688, 2009; active = well fitted curve in the direction sought with a large enough effect; inconclusive = small, poorly fitted or top-dose-only effect, or another doubt; inactive = no such curve, though single readings can be large; an effect the other way counts as inactive or inconclusive; note: % is set by controls: 0 for no effect and ±100 for the full control effect; nearly all actives have a fitted effect of over 60% in size
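Inducible Q103 Huntingtin exon 1–GFP PC12 line, 1500 cells/well in phenol red free DMEM with 5% equine and 5% calf serum. Tebufenozide 100 nM induced expression; compounds titrated; aggregates quantified by cytometry.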
An asterisk follows results filed as active; ? = inconclusive; . = no result given; [ ] = remark or other dose. Unless noted, calls come from the whole dose curve; as a rule, active = well fitted inhibition curve with a large enough effect (not every such curve was filed as active); inconclusive = small, poorly fitted or top-dose-only effect, or another doubt; inactive = no such curve, though single readings can be large or run the other way. Potency is the fitted concentration of half-maximal effect.

SMILES | Lamin A splicing | HPGD inh | ALDH1A1 inh | JMJD2E inh | HTT cytoprotect | HTT aggregate
CC(C)Cn1c(N)c(C(=O)COC(=O)c2c(F)cccc2F)c(=O)n(C)c1=O | ? | . | 11µM* | -21% | -3%[10 µM] | 16%
CCOCCCNC(=O)C(c1ccccc1)N(Cc1ccc2c(c1)OCO2)C(=O)c1ccccc1O (configuration not stated) | . | . | 10µM* | -4% | -21% | -1%
CCOC(=O)c1ccc(S(=O)(=O)Nc2nc3cc(S(=O)(=O)NC4=NCCCCC4)ccc3s2)cc1 | -25%[46 µM] | . | 25µM* | -23% | 18µM* | -19%
CCn1c(C)nc2cc(C(=O)n3cc(C(=O)c4cc(F)ccc4O)cn3)ccc21 | 5% | ? | 1.4µM* | 1% | 0%[10 µM] | -15%
Nc1nc(SCC(=O)NCc2ccc3c(c2)OCO3)n[nH]1 | -9%[46 µM] | . | 2% | -2% | 20% | 7%
Cc1ccc2cccnc2c1N | ? | . | 4% | 4% | -1% | 0%
Cc1cc2c(cc1Cl)C(c1ccc3c(c1)OCO3)CC(=O)O2 (configuration not stated) | . | -6% | 9% | . | -17% | .
COC(=O)CSc1nc2cc(OC)ccc2n1C | . | . | . | 4% | 6%[10 µM] | 8%[9.22 µM]
O=C(Nc1ccccc1)N1CCC2(CC1)CCN(C(=O)c1csnn1)CC2 | . | -8% | -3% | . | ? | .
O=C(CCN1CCN(c2ccccc2F)CC1)Nc1ccccc1F | 9% | 0% | 1% | -2% | 16%[0.074 µM] | 11%
COc1ccc(NC(=S)NC(NC(=O)c2ccccc2Cl)C(Cl)(Cl)Cl)c([N+](=O)[O-])c1 (configuration not stated) | 10% | -17% | 8.9µM* | -11% | -24% | 0%
CCCCN(CC)CCNS(=O)(=O)c1cccc2cccnc12 | . | . | . | . | 23% | .
NNC(=O)c1cccc(O)c1 | -11% | 2% | ? | 63% | -13%[1.9 µM] | -5%
CCn1ncc(NC(=O)Nc2cccc(C(F)(F)F)c2)c1C(N)=O | 6% | -6% | 5% | 2% | 8%[0.074 µM] | -20%
Cc1ccc(CNC(=O)CN2C(=O)COc3ccccc32)cc1 | -16%[46 µM] | . | . | . | . | .
CNC(=O)CCCCCNS(=O)(=O)c1ccc(C)cc1 | -4% | -6% | -2% | 9% | 1%[10 µM] | 5%
S=C(NCc1cccnc1)Nc1ccc(Oc2ccccc2)cc1 | ? | . | 32µM* | ? | -205% | ?
Cc1csc2nc(-c3cccc(NC(=O)c4c(F)cccc4F)c3)cn12 | -24%[46 µM] | . | . | . | . | .
CCOC(=O)c1c(N)sc2c1CCCC2 | 3% | ? | 20µM* | ? | -8% | -8%
CS(=O)(=O)Nc1ccc(C(=O)Nc2ccc(S(=O)(=O)N3CCCC3)cc2)cc1 | -15%[9.22 µM] | . | 25µM* | -27% | -32% | 7%
CCOC(=O)c1cc(=O)[nH]c2ccccc12 | 15%[46 µM] | . | 0% | ? | 29%[10 µM] | 15%[9.22 µM]
CCn1c(SCC(=O)Nc2cccc(C)c2)nc2c(c1=O)SC(C)C2 (configuration not stated) | -15% | -22% | 20µM* | -4% | -10% | 3%
O=C(CN1C(=O)NC2(CCCCC2)C1=O)NCc1cccs1 | -17% | 0% | 10% | 2% | -8%[10 µM] | 3%
Cc1cccc(C)c1NC(=O)CCCCCNS(=O)(=O)c1ccccc1 | 4%[46 µM] | . | ? | -18% | . | 1%
Cc1[nH]n(-c2ccccc2)c(=S)c1C=NCCCN=Cc1c(C)[nH]n(-c2ccccc2)c1=S | ? | 28µM* | 4µM* | 9% | -40%[10 µM] | 5%
SMILES | Lamin A splicing | HPGD inh | ALDH1A1 inh | JMJD2E inh | HTT cytoprotect | HTT aggregate
O=C(NC1CSC/C1=N\O)c1ccccc1 (configuration not stated) | 5% | -11% | 22µM* | 5% | -7% | 17%
O=c1ccc(N=Nc2ccccc2)ccc1O | . | . | . | 5.6µM* | -55%[10 µM] | -33%[9.22 µM]
OC1CCC2Cc3ccccc3N=C12 (configuration not stated) | . | -5% | -9% | 6% | -15%[1.9 µM] | .
Cc1cccc(C(=O)Nc2cc3c(cc2C)n(C)c(=O)n3C)c1 | 25%[46 µM] | . | . | . | . | .
Cc1ccc(NC(=O)Cn2c(=O)n(Cc3ccccc3)c(=O)c3c(C)c(C(=O)N(C)C)sc32)c(C)c1 | 2%[46 µM] | . | . | . | . | .
O=C(c1ccc(C(F)(F)F)cc1)N1CCCCC1 | -7% | 2.8µM* | -3% | 9% | 2% | -8%
CCc1ccccc1NC(=O)CSc1nnc([C@H](CCSC)NC(=O)OC(C)(C)C)o1 | -5% | -18% | 22µM* | 4% | -13%[0.074 µM] | 29%
Cc1ccc(Oc2ccc(C(=O)NCc3ccncc3)cc2)cc1 | 5%[9.22 µM] | . | -5% | -5% | -96% | 11µM*
Cn1c(=O)n(CCc2ccccc2)c(=O)c2c1nc1n2CCCN1Cc1ccccc1 | ? | -9% | ? | -3% | -31% | -52%
COc1ccc(OC)c(NC(=O)C2CCC(CNc3c(N4CCC(C)CC4)c(=O)c3=O)CC2)c1 (configuration not stated) | ? | 25µM* | 2% | -6% | -16% | -7%
CCc1nn2cc(C(=O)c3cc(C)ccc3O)cnc2c1-c1ccc(F)cc1 | ? | 16µM* | ? | 1% | -25%[10 µM] | -18%
CCOc1ccc(S(=O)(=O)N2CCCCCC2)cc1 | 7% | -18% | -3% | 7% | -3% | -5%
CCOc1ccc(CNC(=O)CN2C(=O)C3CCCCN3c3ccc(C(=O)N4CCCC4)cc32)cc1 (configuration not stated) | 4%[46 µM] | . | . | . | . | .
COc1ccc(C(=O)c2no[n+]([O-])c2C(=O)c2ccc(OC)cc2)cc1 | ? | ? | 1µM* | 0% | -197%[0.074 µM] | ?
CCOc1ccc(N(CC(=O)Nc2cccc(Cl)c2)S(=O)(=O)c2c(C)noc2C)cc1 | -21% | -13% | 8% | -3% | 3% | 22µM*
COc1ccc(CN(CC2CCCO2)C(=O)c2cc3sccc3n2C)c(OC)c1 (configuration not stated) | . | . | 11µM* | -1% | . | .
Cc1ccc(-c2noc(CCC(=O)NC3CCN(Cc4ccccc4)CC3)n2)cc1 | ? | -3% | 0% | 3% | -4% | ?
